Measured values taken from PubChem BioAssay AID1159580 (chemical genetic matrix, 2015).
About 2,000 (36%) of roughly 5,500 compounds were called active. Not shown: some 18% with an inconclusive outcome. Rule as the data show it: active = normalized growth mostly below about 0.91 (no sharp cut-off); inconclusive = no clear call, values can overlap the other calls; inactive = mostly above about 0.92. The list shows a part of the results.

Experiment: chemical genetic growth profiling, strain panel (AID 1159580);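 also: tested at 20 µM; growth read once vehicle control cultures reached saturation at 30 °C; 1 = growth at the plate median or of vehicle wells; lower values mean less growth of the strain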
Details: growth OD
[1] = S. cerevisiae deletion strains, locus YDR150W, strain NUM1, active compounds read low
[2] = S. cerevisiae deletion strains, locus YGR078C, strain PAC10, active compounds read low
[3] = S. cerevisiae deletion strains, locus YGR229C, strain SMI1, active compounds read low
[4] = S. cerevisiae deletion strains, locus YMR263W, strain SAP30, active compounds read low
[5] = S. cerevisiae deletion strains, locus YMR307W, strain GAS1, active compounds read low
[6] = S. cerevisiae deletion strains, locus YNL128W, strain TEP1, active compounds read low
[7] = S. cerevisiae deletion strains, locus YNL153C, strain GIM3, active compounds read low
[8] = S. cerevisiae deletion strains, locus YPL055C, strain LGE1, active compounds read low
[9] = S. cerevisiae deletion strains, locus YAL013W, strain DEP1, active compounds read low
[10] = S. cerevisiae deletion strains, locus YBR229C, strain ROT2, active compounds read low
[11] = S. cerevisiae deletion strains, locus YCL061C, strain MRC1, active compounds read low
[12] = S. cerevisiae deletion strains, locus YDL101C, strain DUN1, active compounds read low
[13] = S. cerevisiae deletion strains, locus YDL134C, strain PPH21, active compounds read low
[14] = S. cerevisiae deletion strains, locus YEL061C, strain CIN8, active compounds read low
[15] = S. cerevisiae deletion strains, locus YHR030C, strain SLT2, active compounds read low
[16] = S. cerevisiae deletion strains, locus YHR087W, strain rtc3, active compounds read low
[17] = S. cerevisiae deletion strains, locus YJR043C, strain POL32, active compounds read low
[18] = S. cerevisiae deletion strains, locus YJR075W, strain HOC1, active compounds read low
[19] = S. cerevisiae deletion strains, locus YLR039C, strain RIC1, active compounds read low
[20] = S. cerevisiae deletion strains, locus YLR058C, strain SHM2 (second series), active compounds read low
[21] = S. cerevisiae deletion strains, locus YLR085C, strain ARP6, active compounds read low
[22] = S. cerevisiae deletion strains, locus YLR262C, strain YPT6, active compounds read low
[23] = S. cerevisiae deletion strains, locus YML094W, strain GIM5, active compounds read low
[24] = S. cerevisiae deletion strains, locus YMR219W, strain ESC1, active compounds read low
[25] = S. cerevisiae deletion strains, locus YNL298W, strain CLA4 (second series), active compounds read low
[26] = S. cerevisiae deletion strains, locus YNL322C, strain KRE1, active compounds read low
[27] = S. cerevisiae deletion strains, locus YNR030W, strain Alg12, active compounds read low
[28] = S. cerevisiae deletion strains, locus YPL241C, strain CIN2, active compounds read low
[29] = S. cerevisiae deletion strains, locus YPR135W, strain CTF4, active compounds read low

Measured: normalized growth

O=C1C2C=CC=CC2=NC(=S)N1CCN1CCC(=C(c2ccc(F)cc2)c2ccc(F)cc2)CC1 (centres undefined)
active: [2] 0.857 | [3] 0.717 | [5] 0.707 | [7] 0.578 | S. cerevisiae deletion strains, locus YOR083W, strain WHI5 (second series), active compounds read low 0.607
inactive: S. cerevisiae deletion strains, locus YAL040C, strain CLN3, active compounds read low 0.896 | S. cerevisiae deletion strains, locus YCL061C, strain MRC1 (second series), active compounds read low 1.01 | [1] 1 | S. cerevisiae deletion strains, locus YDR363W, strain ESC2, active compounds read low 0.951 | S. cerevisiae deletion strains, locus YER002W, strain NOP16, active compounds read low 1.04 | [4] 0.985 | [6] 1.06 | S. cerevisiae deletion strains, locus YNL197C, strain WHI3, active compounds read low 1.08 | S. cerevisiae deletion strains, locus YNL224C, strain SQS1, active compounds read low 1.02 | [8] 1.03

CCc1nnc(N=CNO)s1
inactive: [9] 0.956 | [11] 0.913 | [12] 0.932 | [13] 0.989 | [1] 0.978 | [2] 0.973 | [3] 0.992 | [17] 0.97 | [19] 0.967 | [20] 1 | [21] 0.803 | [22] 0.947 | [4] 0.968 | [7] 0.965 | [26] 1.01 | [27] 0.944 | [8] 0.909 | [28] 0.99 | [29] 0.795
active: [10] 0.846 | [14] 0.843 | [15] 0.573 | [16] 0.79 | S. cerevisiae deletion strains, locus YJL187C, strain SWE1, active compounds read low 0.817 | [18] 0.809 | [23] 0.855 | [24] 0.879 | [25] 0.823 | S. cerevisiae deletion strains, locus YOL006C, strain TOP1, active compounds read low 0.465

CCOC(=O)Cc1csc(N=CNO)n1
inactive: [9] 1.01 | [10] 1.02 | [11] 1.01 | [12] 1 | [13] 1.02 | [1] 0.892 | [14] 1.01 | [2] 1.02 | [3] 0.997 | [15] 0.999 | [16] 1.04 | [17] 0.989 | [18] 1.05 | [19] 0.992 | [20] 1.02 | [21] 1.03 | [22] 0.951 | [23] 1.02 | [24] 1.02 | [4] 0.999 | [5] 1.03 | [6] 0.999 | [7] 1.01 | [25] 1.05 | [26] 1.01 | [27] 1.03 | [8] 1.02 | [28] 1.02 | [29] 1.04 | S. cerevisiae strains, strain wild type, active compounds read low 1.03
